# Measured values as given in the supplement of paper PMC8371130.
# Counter-ions that a name gives are not always drawn.
# Tested on: HL-1
# Experiment: relative cell viability (CellTiter-Glo) vs DMSO control (% of DMSO control); higher = more viable cells
# Details: oxygen condition: hypoxia 48 h (1% O2) + reoxygenation 24 h; 40 nM
# Summary of the method: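 HL-1 mouse atrial cardiomyocytes were plated in 384-well plates at 1000 cells per well together with compounds at 40, 200, 1000 or 5000 nM in 0.01% DMSO. One day later, cells went to a hypoxic workstation (1% O2) for 48 h, then were reoxygenated for 24 h in a normal incubator, or stayed in normoxia for the same time. Cell viability was read by CellTiter-Glo luminescence and normalised to vehicle-treated control cells.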
row,SMILES,relative cell viability
1,CCN[C@H]1C[C@H](C)S(=O)(=O)c2sc(S(N)(=O)=O)cc21 [Dorzolamide HCL],111
2,CNC[C@H](O)c1cccc(O)c1 [Phenylephrine HCl],110
3,CN(CCOc1ccc(NS(C)(=O)=O)cc1)CCc1ccc(NS(C)(=O)=O)cc1 [Dofetilide],102
4,O=C(O[C@H]1CN2CCC1CC2)N1CCc2ccccc2[C@@H]1c1ccccc1 [Solifenacin succinate],110
5,CCCNCC(O)COc1ccccc1C(=O)CCc1ccccc1 (stereo not given) [Propafenone],97.1
6,CN1CCOC(c2ccccc2)c2ccccc2C1 (stereo not given) [Nefopam HCl],95.1
7,Clc1ccc(COC(Cn2ccnc2)c2ccc(Cl)cc2Cl)cc1 (stereo not given) [Econazole nitrate],102
8,O=C1c2ccccc2C(=O)C1c1ccccc1 [Phenindione],97
9,O=C1[C@H](CC[C@H](O)c2ccc(F)cc2)[C@@H](c2ccc(O)cc2)N1c1ccc(F)cc1 [Ezetimibe],111
10,CN(C(=O)CN(CCO)CC(=O)N(C)C(C)(C)Cc1ccccc1)C(C)(C)Cc1ccccc1 [Oxethazaine],102
11,N=C(N)NC(=N)N1CCOCC1 [Moroxydine],101
12,O=C(O)C1(C(=O)O)CCC1.[NH2-].[NH2-].[Pt+2] [Carboplatin],110
13,OC(CCN1CCCCC1)(c1ccccc1)C1CC2C=CC1C2 (stereo not given) [Biperiden HCl],106
14,Cc1nccn1CC1CCc2c(c3ccccc3n2C)C1=O (stereo not given) [Ondansetron],99.4
15,CCOC(=O)c1c(C)n(C)c2ccc(O)cc12 [Mecarbinate],102
